ALDH1A1 inh = blocks purified human ALDH1A1 activity; P00352; Purified ALDH1A1, NADH fluorescence, propionaldehyde substrate; Potency, µM (series often up to 75.3 µM), for the others: top-dose activity, negative = inhibition, actives largely listed as inhibitors; 7.3% of 220,000 active; active means well fitted inhibition curve with a large enough effect, not every such curve was filed as active; inconclusive means small, poorly fitted or top-dose-only effect, or another doubt; inactive means no such curve, though single readings can be large or run the other way;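 further: plate controls were no enzyme wells and a reference inhibitor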
Target sequence (P00352 whole entry, looked up): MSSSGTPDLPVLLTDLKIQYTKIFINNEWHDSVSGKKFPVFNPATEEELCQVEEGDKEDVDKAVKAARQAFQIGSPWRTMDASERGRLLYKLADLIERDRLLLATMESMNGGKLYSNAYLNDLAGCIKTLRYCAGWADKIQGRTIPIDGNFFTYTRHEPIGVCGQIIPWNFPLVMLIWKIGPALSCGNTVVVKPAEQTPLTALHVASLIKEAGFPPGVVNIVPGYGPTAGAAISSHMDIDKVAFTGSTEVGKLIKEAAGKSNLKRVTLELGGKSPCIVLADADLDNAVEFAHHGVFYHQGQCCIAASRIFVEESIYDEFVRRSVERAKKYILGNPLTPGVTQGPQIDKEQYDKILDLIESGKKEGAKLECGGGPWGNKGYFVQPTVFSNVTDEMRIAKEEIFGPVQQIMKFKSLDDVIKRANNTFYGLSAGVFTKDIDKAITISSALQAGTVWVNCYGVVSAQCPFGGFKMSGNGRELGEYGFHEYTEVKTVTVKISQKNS
JMJD2E inh = JMJD2E (human) inhibition. B2RXH2. JMJD2E catalytic domain, FDH-coupled NADH fluorescence (FDH is formaldehyde dehydrogenase). Potency, µM (doses to about 57.1 µM), for inactives: at the highest dose activity change, negative = inhibition, actives largely listed as inhibitors. 1.6% of 230,000 active; active means well fitted inhibition curve with a large enough effect, not every such curve was filed as active; inconclusive means small, poorly fitted or top-dose-only effect, or another doubt; inactive means no such curve, though single readings can be large or run the other way;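 further: 0% = wells with enzyme and -100% = buffer wells without enzyme; nearly all actives have a fitted effect of over 50% in size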
Tau ThT inhib = inhibitors of human tau fibril formation, thioflavin T binding; P10636; recombinant tau K18 P301L, heparin-induced fibrillization, ThT fluorescence; Potency, µM (titrated, usually from 57.4 µM), inactives show at the highest dose activity, negative = inhibition, most hits filed as inhibitors; 2.1% of 270,000 active; further: nearly all actives have a fitted effect of over 55% in size
Target sequence (P10636 561-689 P618L limits assumed): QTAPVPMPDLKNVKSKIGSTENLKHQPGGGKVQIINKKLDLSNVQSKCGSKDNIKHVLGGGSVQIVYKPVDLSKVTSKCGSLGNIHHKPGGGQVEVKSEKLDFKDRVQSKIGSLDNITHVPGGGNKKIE
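In this qHTS, human K18 P301L tau is incubated with compound and heparin for 6 hr at 37 C, and Thioflavin T fluorescence then reports fibril load.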
Tau fibril FP = inhibitors of human tau fibril formation; Potency, µM (series often up to 57.7 µM), for inactives: top-dose activity, negative = inhibition, hits mostly inhibitors; K18 P301L tau heparin fibrillization, Alexa594 FP, 6 h; 0.39% of 280,000 active; AID 1468; P10636; further: nearly all actives have a fitted effect of over 55% in size
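Compound effects on tau fibrillization are measured by Alexa 594 fluorescence polarization (ex 555, em 632 nm). K18 P301L tau is used at 15 uM with 0.24 uM labeled tracer, and 20 uM heparin induces aggregation over 6 hr at 37 C.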
HPGD inh = blocks human HPGD enzyme activity | purified HPGD, NADH fluorescence kinetic, PGE2 substrate | AID 894 | P15428 | Potency, µM, inactives show at the top dose activity change, negative = inhibition, usual class: inhibitors | 4.3% of 150,000 active; active means well fitted inhibition curve with a large enough effect, not every such curve was filed as active; inconclusive means small, poorly fitted or top-dose-only effect, or another doubt; inactive means no such curve, though single readings can be large or run the other way
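20 nM HPGD preincubated 15 min at room temperature with compound in 50 mM Tris-HCl pH 8, 0.01% Tween 20. Started with 1 mM NAD+ and 30 uM prostaglandin E2; NADH fluorescence (360/450 nm) read 5 times over 30-s intervals, last minus first.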
Tau fluor cs = counter-screen for tau fibril formation inhibitors. tau K18 P301L (four-repeat tau fragment) Alexa594 fluorescence, heparin fibrillization. Potency, µM (doses to about 57.7 µM), without a hit: at the top dose activity change, negative = decrease. 0.93% of 280,000 active; further: nearly all actives have a fitted effect of over 55% in size
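Human K18 P301L tau (15 uM unlabeled plus 0.24 uM Alexa 594-labeled, final) in 100 mM sodium acetate pH 7 was mixed with compound and 20 uM heparin and incubated 6 hr at 37 C.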
Active calls of the source: *; ! = repeats disagree; [ ] = remark or other dose. This is a sample that favours compounds with a hit; in the whole collection about 9.9% have one here. Unless noted, the call rests on the fitted dose curve; in most records, active means well fitted curve in the direction sought with a large enough effect; inconclusive means small, poorly fitted or top-dose-only effect, or another doubt; inactive means no such curve, though single readings can be large; an effect the other way counts as inactive or inconclusive. Unless noted, on the % scale 0 is the no-effect control and ±100 the full control effect; potency means the concentration at half of the fitted maximal effect.

What do the screens show for `Nc1ccc(Cl)cc1N`?
ALDH1A1 inh: 8.9µM*; HPGD inh: -18%

How did CC1CCN(C(=O)CCl)CC1 do in these assays?
ALDH1A1 inh: 0.35µM*; JMJD2E inh: 12%; Tau ThT inhib: 8%; Tau fibril FP: 5%; HPGD inh: 4%; Tau fluor cs: 17%

What do the screens show for `CC[C@@H](CO)NC(=O)[C@@H]1C=C2c3cccc4c3c(cn4C)C[C@H]2N(C)C1`?
ALDH1A1 inh: 3.2µM*; JMJD2E inh: inconclusive; Tau ThT inhib: 25µM*!; Tau fibril FP: inconclusive; HPGD inh: inconclusive; Tau fluor cs: inconclusive

Results for N#CC1=C(N)Oc2n[nH]c(-c3cccs3)c2C1c1ccco1 (configuration not stated) ?
ALDH1A1 inh: inconclusive; JMJD2E inh: inconclusive; Tau ThT inhib: 16µM*; Tau fibril FP: inconclusive; HPGD inh: inconclusive; Tau fluor cs: inconclusive

How did O=Cc1ccccc1 do in these assays?
ALDH1A1 inh: 3.2µM*; HPGD inh: -9%

How did c1ccc(N2CC[C@@]3(CCCNC3)C2)cc1 do in these assays?
ALDH1A1 inh: inconclusive; HPGD inh: -6%

What do the screens show for `CCCCC/C=C\C/C=C\C/C=C\C/C=C\CCCC(=O)N(Cc1ccc(O)c(Cl)c1)Cc1ccc(O)c(Cl)c1`?
ALDH1A1 inh: 3.5µM*; Tau ThT inhib: 14%; Tau fibril FP: -2%; HPGD inh: -3%; Tau fluor cs: 6%

How did Cc1c([C@@H](C)C2NC[C@H](C)C[C@@H]2O)ccc2c1C[C@@H]1[C@H]2CC=C2C[C@@H](O)CC[C@@]21C (some centres not stated) do in these assays?
ALDH1A1 inh: -2%[13.5 µM]; HPGD inh: -11%

How did Cc1cccc(N2CCN(C(=O)C34CC5CC(CC(C5)C3)C4)CC2)c1C do in these assays?
ALDH1A1 inh: -11%; JMJD2E inh: 0%; Tau ThT inhib: inconclusive; Tau fibril FP: 11%; HPGD inh: -9%; Tau fluor cs: -11%

How did CN(C)CC1CSCCC1(O)c1ccccc1 (configuration not stated) do in these assays?
ALDH1A1 inh: 13µM*; JMJD2E inh: 8%; Tau ThT inhib: 3%; Tau fibril FP: 3%; HPGD inh: 1%; Tau fluor cs: -4%

What do the screens show for `C/C=C1/CN2CC[C@]34C(=C(C=O)[C@H]1C[C@@H]23)Nc1ccccc14`?
ALDH1A1 inh: -8%; JMJD2E inh: -18%; Tau ThT inhib: -1%; Tau fibril FP: -2%; HPGD inh: -3%; Tau fluor cs: 2%

What do the screens show for `O[N+]1=CC=CCC1=S.On1ccccc1=S.[Zn]`?
ALDH1A1 inh: 2.8µM*; JMJD2E inh: 2.5µM*; Tau ThT inhib: inconclusive; Tau fibril FP: inconclusive; HPGD inh: inconclusive; Tau fluor cs: -23%

Results for Cc1cc(/C=C2\C(=O)NC(=O)N(Cc3ccco3)C2=O)c(C)n1-c1ccc(O)cc1 ?
ALDH1A1 inh: inconclusive; JMJD2E inh: 0%; Tau ThT inhib: 1%; Tau fibril FP: -4%; Tau fluor cs: -6%

Results for C#C[C@]1(O)CC[C@H]2[C@@H]3CCC4=CC(=O)CCC4(C)[C@H]3CCC21C (some centres not stated) ?
ALDH1A1 inh: 5%; Tau ThT inhib: -2%; Tau fibril FP: 2%; HPGD inh: -11%; Tau fluor cs: 0%

How did O=[As](O)(O)c1ccc(NCc2ccccc2)cc1 do in these assays?
ALDH1A1 inh: inconclusive; HPGD inh: 0%

What do the screens show for `CC1(C)[C@@H]2CC[C@]1(C)CN(CCC[N+](C)(C)C)C2`?
ALDH1A1 inh: 9%[13.5 µM]; HPGD inh: 1%

How did CC[C@H]1CN2CCc3cc(OC)c(OC)cc3[C@H]2C[C@@H]1C[C@H]1NCCc2c1[nH]c1ccc(O)cc21 do in these assays?
ALDH1A1 inh: 5%[13.5 µM]; HPGD inh: -6%

How did COc1cccc(CN2CCc3nc(N4CCN(c5ncccn5)CC4)ncc3C2)c1 do in these assays?
Tau ThT inhib: inconclusive; Tau fibril FP: -3%; Tau fluor cs: -4%

How did Cc1ccccc1N1C(=O)NC(=O)/C(=C\c2cnn(-c3ccccc3)c2)C1=O do in these assays?
ALDH1A1 inh: 18µM*; JMJD2E inh: 3%; Tau ThT inhib: -9%; Tau fibril FP: -1%; HPGD inh: 10µM*; Tau fluor cs: 4%

How did C=CCN1C(=O)NC(=O)/C(=C/c2ccc(OC)c(COc3ccc(NC(C)=O)cc3)c2)C1=O do in these assays?
ALDH1A1 inh: inconclusive; JMJD2E inh: -25%; Tau ThT inhib: inconclusive; Tau fibril FP: 6%; Tau fluor cs: -7%

Results for CCCCC/C=C\C/C=C\CCCCCCCCCC(=O)NCCO ?
ALDH1A1 inh: -3%; JMJD2E inh: 0%; Tau ThT inhib: -8%; Tau fibril FP: -6%; HPGD inh: -7%; Tau fluor cs: -10%

What do the screens show for `O=C(c1ccco1)c1cn(Cc2ccc(Cl)cc2)c2ccccc12`?
ALDH1A1 inh: 4%; JMJD2E inh: inconclusive; Tau ThT inhib: -13%; Tau fibril FP: -19%; HPGD inh: -15%; Tau fluor cs: inconclusive

What do the screens show for `COc1ccc(C(C)=O)cc1COc1ncnc2ccccc12`?
ALDH1A1 inh: 1.8µM*; JMJD2E inh: -1%; Tau ThT inhib: 6%; Tau fibril FP: 0%; Tau fluor cs: 5%

How did Cc1ccc(/C=C2\C(=O)NC(=O)N(CCc3ccc(F)cc3)C2=O)s1 do in these assays?
ALDH1A1 inh: 1.6µM*; JMJD2E inh: 5%; Tau ThT inhib: inconclusive; Tau fibril FP: -10%; Tau fluor cs: -19%

What do the screens show for `O=C1NC(=O)C(=Cc2ccc3c(c2)OCO3)C(=O)N1`?
ALDH1A1 inh: inconclusive; JMJD2E inh: inconclusive; Tau ThT inhib: inconclusive; Tau fibril FP: inconclusive; Tau fluor cs: 2%

Results for COC(=O)C1C=C2c3cccc4[nH]cc(c34)CC2N(C)C1 (configuration not stated) ?
JMJD2E inh: inconclusive; Tau ThT inhib: 18µM*; Tau fibril FP: inconclusive; Tau fluor cs: inconclusive

What do the screens show for `O=C1NC(=O)C(=Cc2ccc(N3CCOCC3)cc2)C(=O)N1`?
ALDH1A1 inh: inconclusive; JMJD2E inh: inconclusive; Tau ThT inhib: inconclusive; Tau fibril FP: -10%; Tau fluor cs: 0%

How did COc1cc2c(cc1OC)-c1c(OC)c(OC)c(CO)c3c1C(C2)N(C)CC3 (configuration not stated) do in these assays?
ALDH1A1 inh: inconclusive; JMJD2E inh: inconclusive; Tau ThT inhib: -3%; Tau fibril FP: -3%; HPGD inh: inconclusive; Tau fluor cs: -3%

What do the screens show for `O=c1[nH]cnc2[nH]cc(CN3CCCCC3)c12`?
ALDH1A1 inh: 4%[13.5 µM]; HPGD inh: 0%

What do the screens show for `Clc1nc(Cl)nc(Cl)n1`?
ALDH1A1 inh: 2.2µM*; HPGD inh: -6%

Screening results: PubChem BioAssay, National Center for Advancing Translational Sciences (NCATS)
